Results taken from PubChem BioAssay (NCI).
Compounds without any hit were thinned out: in the full panel of roughly 79,000, 15% have a hit. Unmarked numbers belong to inactive results. Active and inactive are the calls of the source. No stated cut-off is given here; in the data, active means growth inhibition above about 70%; inactive means the rest.

What was measured:
[1] = NCI Yeast Anticancer Drug Screen. Data for the rad50 strain (AID 155);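 further: 0% = growth of vehicle-only cultures of the same strain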; settings: S. cerevisiae rad50 strain growth inhibition; at 50.0 µM; stronger effect = higher value
Outline: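 Compounds were tested on a yeast strain with an engineered DNA damage repair alteration; the reported value is growth inhibition normalised to vehicle treatment.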

[2] = NCI Yeast Anticancer Drug Screen. Data for the mec2-1 strain (AID 157); settings: S. cerevisiae mec2-1 strain, at 50.0 µM, stronger effect = higher value
Outline: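 Mutant yeast (mec2-1) grown with compound; growth inhibition relative to vehicle control reported.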

[3] = NCI Yeast Anticancer Drug Screen. Data for the sgs1 mgt1 strain (AID 161);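 further: 0% = growth of cultures given vehicle only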; settings: S. cerevisiae sgs1 mgt1 strain, at 50.0 µM, stronger effect = higher value
Outline: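 Percent growth inhibition was derived by comparing compound-exposed mutant yeast with vehicle-exposed cultures. The strain carries alterations in DNA damage repair.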

[4] = NCI Yeast Anticancer Drug Screen. Data for the cln2 rad14 strain (AID 165);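 further: 0% = growth equal to vehicle treated cultures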; settings: S. cerevisiae cln2 rad14 strain, at 50.0 µM, stronger effect = higher value
Outline: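 Readout is yeast growth inhibition versus vehicle-treated controls, using a strain with cln2 and rad14 alterations exposed to compound.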

[5] = NCI Yeast Anticancer Drug Screen. Data for the bub3 strain (AID 167); settings: S. cerevisiae bub3 mutant strain, at 50.0 µM, stronger effect = higher value
Outline: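 Growth of a checkpoint-deficient yeast mutant is measured after compound exposure. Values represent inhibition relative to vehicle.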

[6] = NCI Yeast Anticancer Drug Screen. Data for the mlh1 rad18 strain (AID 175); settings: S. cerevisiae mlh1 rad18 strain growth inhibition; at 50.0 µM; stronger effect = higher value
Outline: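 Genetically defined yeast (DNA repair-deficient) exposed to compounds; growth inhibition determined relative to vehicle.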

CCCNCc1cccc2ccnc(C)c12
growth inhibition [1]: 40.9% | growth inhibition [2]: 9.6% | growth inhibition [3]: 0.45% | growth inhibition [4]: 17.6% | growth inhibition [5]: 15.9% | growth inhibition [6]: 28.6%

COC(=O)C1=COC(OC2OC(CO)C(O)C(O)C2O)C2C(C)CC(=O)C12 (stereo not drawn)
growth inhibition [1]: -39.2% | growth inhibition [2]: -39% | growth inhibition [3]: -22.4% | growth inhibition [4]: 20.6% | growth inhibition [5]: -29.9% | growth inhibition [6]: -20.4%

COc1cc(NCC2COc3c(ccc(OC)c3OC)C2=O)c([N+](=O)[O-])cc1OC (stereo not drawn)
growth inhibition [1]: 9.35% | growth inhibition [2]: 20.2% | growth inhibition [3]: 8.15% | growth inhibition [4]: 15.4% | growth inhibition [5]: -5.3% | growth inhibition [6]: 21.4%

COC(=O)C(C)(C)N=CN(C)C
growth inhibition [1]: -19.7% | growth inhibition [2]: 13.1% | growth inhibition [3]: -7.8% | growth inhibition [4]: 15.5% | growth inhibition [5]: -27.9% | growth inhibition [6]: 3.55%

O=c1c2ccccc2[nH]c2ccc(Cl)cc12
growth inhibition [1]: 47.6% | growth inhibition [2]: 13.9% | growth inhibition [3]: 24.9% | growth inhibition [4]: 21.6% | growth inhibition [5]: -9.65% | growth inhibition [6]: 61.1%

O=C(Nc1cccc(C(=O)Nc2ccc3cc(S(=O)(=O)O)cc(S(=O)(=O)O)c3c2)c1)Nc1cccc(C(=O)Nc2ccc3cc(S(=O)(=O)O)cc(S(=O)(=O)O)c3c2)c1
growth inhibition [1]: 6.8% | growth inhibition [2]: 34.1% | growth inhibition [3]: 9.25% | growth inhibition [4]: -3% | growth inhibition [5]: 3.65% | growth inhibition [6]: 33%

CCOc1cc2c(cc1OC)c[n+](C)c1c3cc(OC)c(OC)cc3ccc21
growth inhibition [1]: 22.5% | growth inhibition [2]: 10.9% | growth inhibition [3]: 15% | growth inhibition [4]: -2.1% | growth inhibition [5]: -6.05% | growth inhibition [6]: 14.6%

C1CCN(SN2CCCCC2)CC1
growth inhibition [1]: -4.4% | growth inhibition [2]: -15.7% | growth inhibition [3]: -3.6% | growth inhibition [4]: -13.2% | growth inhibition [5]: 4.75% | growth inhibition [6]: 5.7%

O=C1c2ccccc2-c2ccc(N3C(=O)C=CC3=O)cc21
growth inhibition [1]: 98.6% (active) | growth inhibition [2]: 98.6% (active) | growth inhibition [3]: 98.8% (active) | growth inhibition [4]: 56.2% | growth inhibition [5]: 92.4% (active) | growth inhibition [6]: 92.2% (active)

COC(Cc1cc(C(O)(c2ccc(C(C)(C)C)cc2)c2cc(CC(OC)(c3cc(C(OC)(c4ccc(C(C)(C)C)cc4)c4ccc(C(C)(C)C)cc4)c(C)cc3C)c3cc(C(OC)(c4ccc(C(C)(C)C)cc4)c4ccc(C(C)(C)C)cc4)c(C)cc3C)c(C)cc2C)c(C)cc1C)(c1cc(C(OC)(c2ccc(C(C)(C)C)cc2)c2ccc(C(C)(C)C)cc2)c(C)cc1C)c1cc(C(OC)(c2ccc(C(C)(C)C)cc2)c2ccc(C(C)(C)C)cc2)c(C)cc1C
growth inhibition [1]: -2.75% | growth inhibition [2]: -1.25% | growth inhibition [3]: 9.05% | growth inhibition [4]: -30.6% | growth inhibition [5]: 5.55% | growth inhibition [6]: 23.6%

COc1ccc(NC(=O)CSc2cc(Cl)ccc2Cl)cc1
growth inhibition [1]: 10.7% | growth inhibition [2]: 7.15% | growth inhibition [3]: 32.1% | growth inhibition [4]: 18.9% | growth inhibition [5]: 21.6% | growth inhibition [6]: 27.9%

COCc1ccc(C(C)(C)CC(C)(C)C)cc1
growth inhibition [1]: 32.6% | growth inhibition [2]: 8.4% | growth inhibition [3]: -0.1% | growth inhibition [4]: 13.6% | growth inhibition [5]: -0.45% | growth inhibition [6]: -1.3%

FC(F)(Br)C(F)(Cl)Br (stereo not drawn)
growth inhibition [1]: 18.6% | growth inhibition [2]: 18.8% | growth inhibition [3]: 17.6% | growth inhibition [4]: 17.4% | growth inhibition [5]: 1.5% | growth inhibition [6]: 24.7%

CCCCCCNC(=O)/C(=C\c1ccc(Cl)cc1Cl)NC(=O)c1ccccc1
growth inhibition [1]: -3.7% | growth inhibition [2]: -17.8% | growth inhibition [3]: -9.75% | growth inhibition [4]: 33.1% | growth inhibition [5]: -16.5% | growth inhibition [6]: -9.6%

CCCCC1(N=[N+]=[N-])C(=O)c2cccc3c2N(CCC3)C1=O (stereo not drawn)
growth inhibition [1]: 48.8% | growth inhibition [2]: 30.9% | growth inhibition [3]: 29.9% | growth inhibition [4]: 3.1% | growth inhibition [5]: 15.6% | growth inhibition [6]: 61.5%

COc1cc(/C=C/C(=O)c2sc(NNC(C)=O)nc2C)ccc1O
growth inhibition [1]: 15.6% | growth inhibition [2]: 6.85% | growth inhibition [3]: 19.3% | growth inhibition [4]: 23.1% | growth inhibition [5]: 18.8% | growth inhibition [6]: 27.1%

Cc1ccc(/C=C/C(=O)c2sc(-n3nc(-c4ccccc4)cc3-c3ccccc3)nc2C)cc1
growth inhibition [1]: -2.3% | growth inhibition [2]: -6.85% | growth inhibition [3]: -29.9% | growth inhibition [4]: 5.6% | growth inhibition [5]: 20.1% | growth inhibition [6]: -7.4%

CN(Cc1cnc2nc(N)nc(N)c2n1)c1ccc(C(=O)NC(CCC(=O)OC(C)(C)C)C(=O)O)cc1 (stereo not drawn)
growth inhibition [1]: 13.7% | growth inhibition [2]: 32.4% | growth inhibition [3]: 4.5% | growth inhibition [4]: -20.1% | growth inhibition [5]: -2.55% | growth inhibition [6]: -1.2%

CC(CO)c1ccccc1 (stereo not drawn)
growth inhibition [1]: 8.15% | growth inhibition [2]: 1.15% | growth inhibition [3]: -13.9% | growth inhibition [4]: -32.5% | growth inhibition [5]: -13.4% | growth inhibition [6]: -4%

CNn1c(C)n[nH]c1=O
growth inhibition [1]: 4.95% | growth inhibition [2]: -15.8% | growth inhibition [3]: 10.4% | growth inhibition [4]: 20.6% | growth inhibition [5]: 3.4% | growth inhibition [6]: 17.1%

CC(NC(=O)C(OC(=O)C(C)NC(=O)OC(C)(C)C)C(C)C)C(=O)OC(C(=O)O)C(C)C (stereo not drawn)
growth inhibition [1]: -24.2% | growth inhibition [2]: 10.3% | growth inhibition [3]: -5.75% | growth inhibition [4]: -1.1% | growth inhibition [5]: 2.1% | growth inhibition [6]: -7.15%

CCCCCCCCCC(=O)Oc1cccc2onc(C)c12
growth inhibition [1]: -21.2% | growth inhibition [2]: -43.5% | growth inhibition [3]: -20.2% | growth inhibition [4]: -7.8% | growth inhibition [5]: -13.5% | growth inhibition [6]: -10.8%

COc1c2ccoc2c(S(=O)(=O)Nc2ccc(Cl)cc2)c2oc(C)cc(=O)c12
growth inhibition [1]: 4.7% | growth inhibition [2]: -29.9% | growth inhibition [3]: -13.9% | growth inhibition [4]: -8.15% | growth inhibition [5]: -11.8% | growth inhibition [6]: -24.8%

O=C1c2ccccc2N2OC3(N4CCOCC4)CCCC3C12c1ccccc1 (stereo not drawn)
growth inhibition [1]: 57.5% | growth inhibition [2]: 21.9% | growth inhibition [3]: 45.3% | growth inhibition [4]: 25.9% | growth inhibition [5]: 60% | growth inhibition [6]: 48.5%

O=c1cc2n(c(=O)n1-c1ccccc1)CCCC2
growth inhibition [1]: 6.1% | growth inhibition [2]: 6.6% | growth inhibition [3]: 11.7% | growth inhibition [4]: 12.2% | growth inhibition [5]: -9.25% | growth inhibition [6]: -6.8%

O=C1C(Br)=CC(Br)=C/C1=N/Br
growth inhibition [1]: 70.6% (active) | growth inhibition [2]: 61.5% | growth inhibition [3]: 85.2% (active) | growth inhibition [4]: 61.1% | growth inhibition [5]: 70% (active) | growth inhibition [6]: 78.5% (active)

CN(C)Cc1cc(C(=O)/C=C/c2c(F)cccc2Cl)cc(CN(C)C)c1O
growth inhibition [1]: 1.7% | growth inhibition [2]: 21.4% | growth inhibition [3]: 2.35% | growth inhibition [4]: 1.05% | growth inhibition [5]: -13.8% | growth inhibition [6]: 7.35%

Cc1ccc(S(=O)(=O)C(Sc2ccccc2)=S=NC(C)(C)C)cc1
growth inhibition [1]: 89.8% (active) | growth inhibition [2]: 81.5% (active) | growth inhibition [3]: 89.3% (active) | growth inhibition [4]: 53.4% | growth inhibition [5]: 81.8% (active) | growth inhibition [6]: 91.8% (active)

CCOC(=O)c1ccc(C(=O)OCC)n1-c1cc2cc(c1)CSCc1cc(cc(-n3c(C(=O)OCC)ccc3C(=O)OCC)c1)CSC2
growth inhibition [1]: -26.2% | growth inhibition [2]: -30.1% | growth inhibition [3]: -20.9% | growth inhibition [4]: 16.6% | growth inhibition [5]: -13.8% | growth inhibition [6]: -5.15%

CC1(C)N=C(N)N=C(N)N1c1ccc(C(F)(F)F)cc1
growth inhibition [1]: 4.15% | growth inhibition [2]: 10.1% | growth inhibition [3]: 7.85% | growth inhibition [4]: -0.5% | growth inhibition [5]: 49% | growth inhibition [6]: 29.4%

N#CSC1C=CS(=O)(=O)C1 (stereo not drawn)
growth inhibition [1]: 44.6% | growth inhibition [2]: 4.05% | growth inhibition [3]: 19.6% | growth inhibition [4]: -44.1% | growth inhibition [5]: 3.55% | growth inhibition [6]: 58.8%

COc1ccc2nc3ccccc3c(NCCCN(C)C)c2c1[N+](=O)[O-]
growth inhibition [1]: -8.1% | growth inhibition [2]: -19.6% | growth inhibition [3]: 12.9% | growth inhibition [4]: -22.2% | growth inhibition [5]: -13.3% | growth inhibition [6]: -4.7%

CN(C)CCCC[N+](C)(C)Cc1ccc(C[N+](C)(C)CCCC[N+](C)(C)Cc2ccc(CCl)cc2)cc1
growth inhibition [1]: -9.7% | growth inhibition [2]: -15% | growth inhibition [3]: -7.2% | growth inhibition [4]: -0.95% | growth inhibition [5]: -1.9% | growth inhibition [6]: -3.55%

COc1ccc(/C=C2/SC(=S)NC2=O)cc1S(=O)(=O)O
growth inhibition [1]: 2.25% | growth inhibition [2]: -6.15% | growth inhibition [3]: 8.65% | growth inhibition [4]: -10.8% | growth inhibition [5]: 9.95% | growth inhibition [6]: -1.15%

CC(=O)Nc1cccc2c1C(=O)c1c(c(O)c3ccccc3c1O)C2=O
growth inhibition [1]: 24.9% | growth inhibition [2]: -9.85% | growth inhibition [3]: -12.8% | growth inhibition [4]: -9.3% | growth inhibition [5]: -8.4% | growth inhibition [6]: -1.85%

CC1CCCCC1(C)O (stereo not drawn)
growth inhibition [1]: 23.9% | growth inhibition [2]: 34.6% | growth inhibition [3]: -19.4% | growth inhibition [4]: 1.75% | growth inhibition [5]: 9% | growth inhibition [6]: 11.4%

CC(=O)OCC1OC(n2cc(F)c(=O)[nH]c2=O)C(OC(C)=O)C1OC(C)=O (stereo not drawn)
growth inhibition [1]: 28.9% | growth inhibition [2]: 3.2% | growth inhibition [3]: -13.1% | growth inhibition [4]: 43.2% | growth inhibition [5]: -16.4% | growth inhibition [6]: -26.4%

c1ccc2n[nH]nc2c1
growth inhibition [1]: 19.1% | growth inhibition [2]: -10.9% | growth inhibition [3]: 7.3% | growth inhibition [4]: 2.2% | growth inhibition [5]: -4.8% | growth inhibition [6]: 16.9%
